Inconclusive results are not listed. Some structures have more than one record in an assay (separate samples or runs), and their calls can disagree. The source made the active and inactive calls. Rule for the calls, unless noted: active = hit-call score of the fitted dose curve at least 0.9, where 1 is the maximum; inconclusive = response in the unintended direction; inactive = score below 0.9.

The nature of test [1]: ATG_M_61_CIS: Attagene CIS-FACTORIAL HepG2 Assay for M61 Transcription Factor (Internal Marker) (AID 2282937; active = hit-call score of the fitted dose curve at least 0.9, where 1 is the maximum; inactive = score below 0.9). The following applies: HepG2 Attagene CIS-FACTORIAL M61 internal marker reporter; actives raise or lower the signal. The method in brief:
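Transfect HepG2 with MRTUs; dose 24 h; isolate RNA; reverse-transcribe with DNase I treatment; PCR-amplify, FAM-label and cut with HpaI for 2 h at 37 C; resolve by CE. Bidirectional fitting against DMSO.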

Test [2] is described as follows: ATG_M_06_CIS: Attagene CIS-FACTORIAL HepG2 Assay for M06 Transcription Factor (Internal Marker) (AID 2282950; active = hit-call score of the fitted dose curve at least 0.9, where 1 is the maximum; inactive = score below 0.9). The settings on record: HepG2 Attagene CIS-FACTORIAL M06 internal marker reporter; actives raise or lower the signal. Summed up: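 Read-out is fluorescence of labelled reporter cDNA fragments resolved by capillary electrophoresis after RT-PCR. Cells: HepG2 carrying transfected cis-promoter reporter units, treated 24 h. Gain or loss of signal fitted relative to DMSO.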

Test [3] is described as follows: ATG_PPRE_CIS: Attagene CIS-FACTORIAL HepG2 Assay for human Peroxisome Proliferator-activated Response Element (PPRE) (AID 2282958; active = hit-call score of the fitted dose curve at least 0.9, where 1 is the maximum; inactive = score below 0.9). The settings on record: HepG2 PPRE cis-element reporter, Attagene transcription factor profiling; actives raise or lower the signal. The method in brief: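 PPRE activity in HepG2: transient cis-reporter transfection, 24 h compound incubation, reporter mRNA by RT-PCR and CE fluorescence; gain/loss fitted against DMSO.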

Test [4] is described as follows: ATG_TGFb_CIS: Attagene CIS-FACTORIAL HepG2 Assay for human Transforming Growth Factor (TGF) (AID 2282967; active = hit-call score of the fitted dose curve at least 0.9, where 1 is the maximum; inactive = score below 0.9). The settings on record: HepG2 Attagene CIS TGFb reporter, mRNA transcription; actives raise or lower the signal. Summed up:
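Transient MRTU transfection of HepG2 (FuGene 6). Dose 24 h. TriZol RNA, oligo(dT) RT, PCR, 6-FAM primer extension, HpaI cut, CE. Bidirectional fit, DMSO = baseline.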

The nature of test [5]: ATG_M_19_TRANS: Attagene TRANS-FACTORIAL HepG2 Assay for M19 Transcription Factor (Internal Marker) (AID 2282974). The settings on record: HepG2 Attagene TRANS-FACTORIAL M19 internal marker reporter. The method in brief:
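Transfected HepG2 (GAL4-UAS MRTUs), 24 h compound, TriZol RNA, DNase-treated RT, reporter PCR, FAM label, HpaI digest, CE fluorescence; gain vs DMSO.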

For test [6], the target named is Hepatocyte nuclear factor 4-alpha (Homo sapiens) (UniProt P41235). The test is described as follows: ATG_HNF4a_TRANS: Attagene TRANS-FACTORIAL HepG2 Assay for human Hepatocyte Nuclear Factor 4 alpha (HNF4a) (AID 2282982). The following applies: HepG2 HNF4a transactivation reporter, mRNA readout. Summed up: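 HepG2 cells transiently transfected with multiplexed GAL4-UAS reporter units responsive to chimeric NR-GAL4 proteins; compound exposure 24 h. Reporter mRNA quantified by RT-PCR, 6-FAM labelling, HpaI digestion and capillary electrophoresis; gain of signal versus DMSO baseline.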
Chain of Hepatocyte nuclear factor 4-alpha (Homo sapiens) (P41235 whole entry, looked up, the tested form may be a part): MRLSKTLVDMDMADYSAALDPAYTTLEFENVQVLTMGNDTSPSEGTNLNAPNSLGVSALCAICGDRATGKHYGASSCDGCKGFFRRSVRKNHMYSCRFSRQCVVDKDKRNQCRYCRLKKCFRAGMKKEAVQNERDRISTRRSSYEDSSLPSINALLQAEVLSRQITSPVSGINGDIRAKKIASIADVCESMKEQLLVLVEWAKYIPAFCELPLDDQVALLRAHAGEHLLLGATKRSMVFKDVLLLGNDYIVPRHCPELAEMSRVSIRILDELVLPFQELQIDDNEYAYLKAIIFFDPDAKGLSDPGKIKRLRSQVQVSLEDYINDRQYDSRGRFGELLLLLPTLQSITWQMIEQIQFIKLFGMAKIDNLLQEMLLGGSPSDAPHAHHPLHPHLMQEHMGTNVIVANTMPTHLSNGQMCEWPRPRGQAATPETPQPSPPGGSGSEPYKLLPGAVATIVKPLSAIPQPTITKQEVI

Test [7] deals with Nuclear respiratory factor 1 (Homo sapiens) (UniProt Q16656). In words: ATG_NRF1_CIS: Attagene CIS-FACTORIAL HepG2 Assay for human Nuclear Respiratory Factor 1 (NRF1) Orphan Gene (AID 2282987; active = hit-call score of the fitted dose curve at least 0.9, where 1 is the maximum; inactive = score below 0.9). The settings on record: HepG2 NRF1 cis-element reporter, Attagene multiplex; actives raise or lower the signal. Summed up: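 Measured: fluorescent reporter-specific RT-PCR products from transfected HepG2 cells, separated by capillary electrophoresis. Exposure lasted 24 h. Analysis used bidirectional curve fitting with DMSO as negative control.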
Chain of Nuclear respiratory factor 1 (Homo sapiens) (Q16656 whole entry, looked up): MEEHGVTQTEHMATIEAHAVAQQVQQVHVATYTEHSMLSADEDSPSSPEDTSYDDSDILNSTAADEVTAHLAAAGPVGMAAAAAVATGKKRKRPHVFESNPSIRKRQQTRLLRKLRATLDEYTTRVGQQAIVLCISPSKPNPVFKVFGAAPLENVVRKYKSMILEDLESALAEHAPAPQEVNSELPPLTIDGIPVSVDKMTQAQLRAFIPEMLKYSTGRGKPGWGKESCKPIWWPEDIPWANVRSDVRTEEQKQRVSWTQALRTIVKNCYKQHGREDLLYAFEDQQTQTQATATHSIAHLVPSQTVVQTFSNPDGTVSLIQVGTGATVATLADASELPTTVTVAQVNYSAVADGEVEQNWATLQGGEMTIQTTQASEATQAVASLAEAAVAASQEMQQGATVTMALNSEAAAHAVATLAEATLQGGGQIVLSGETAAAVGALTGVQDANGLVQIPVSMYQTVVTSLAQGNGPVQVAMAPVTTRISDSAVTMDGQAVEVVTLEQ

Test [8] in a line: ATG_NFI_CIS: Attagene CIS-FACTORIAL HepG2 Assay for human Nuclear Factor I (NFI) (AID 2282989; active = hit-call score of the fitted dose curve at least 0.9, where 1 is the maximum; inactive = score below 0.9). The settings on record: HepG2 cis-regulatory reporter, NFI response element transcription; actives raise or lower the signal. The method in brief: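 Transient MRTU transfection of HepG2 → 24 h chemical dosing → total RNA, oligo(dT) RT → PCR, 6-FAM primer extension, HpaI cut → capillary electrophoresis. Endpoint fitted bidirectionally relative to DMSO.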

In test [9] the target is Nuclear receptor subfamily 1 group I member 2 (Homo sapiens) (UniProt O75469). In words: ATG_PXR_TRANS: Attagene TRANS-FACTORIAL HepG2 Assay for human Pregnane X Receptor (PXR) (AID 2283008). The method in brief:
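HepG2 cells transiently transfected with multiple reporter units, here a PXR-GAL4 chimera driving a GAL4-UAS reporter; 24 h compound exposure. Reporter mRNA measured by RT-PCR, FAM labelling and capillary electrophoresis; gain of signal fitted against DMSO baseline.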

In test [10] the target is Retinoic acid receptor RXR-alpha (Homo sapiens) (UniProt P19793). The test is described as follows: ATG_RXRa_TRANS: Attagene TRANS-FACTORIAL HepG2 Assay for human Retinoid X Receptor alpha (RXRa) (AID 2283012). The method in brief: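 HepG2 cells transiently transfected with multiplexed GAL4-UAS reporter units and chimeric NR-GAL4 fusions, dosed 24 h. Reporter mRNA measured by RT-PCR, FAM labelling, HpaI digestion and capillary electrophoresis; gain-of-signal fitted relative to DMSO baseline.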
Chain of Retinoic acid receptor RXR-alpha (Homo sapiens) (P19793 whole entry, looked up, the tested form may be a part): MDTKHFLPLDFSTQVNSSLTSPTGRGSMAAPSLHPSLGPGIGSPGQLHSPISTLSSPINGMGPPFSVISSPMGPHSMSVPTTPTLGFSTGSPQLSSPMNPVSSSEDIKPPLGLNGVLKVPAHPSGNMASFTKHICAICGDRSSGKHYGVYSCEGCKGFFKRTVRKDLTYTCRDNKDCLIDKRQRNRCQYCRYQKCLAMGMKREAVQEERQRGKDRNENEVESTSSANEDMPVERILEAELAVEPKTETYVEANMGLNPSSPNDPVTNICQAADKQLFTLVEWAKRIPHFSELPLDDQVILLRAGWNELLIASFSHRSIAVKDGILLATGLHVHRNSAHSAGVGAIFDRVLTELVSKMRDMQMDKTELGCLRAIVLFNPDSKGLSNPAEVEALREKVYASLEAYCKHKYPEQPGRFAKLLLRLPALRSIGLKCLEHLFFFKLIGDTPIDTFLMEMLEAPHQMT

For test [11], the target named is Cellular tumor antigen p53 (Homo sapiens) (UniProt P04637). The test is described as follows: TOX21_p53_BLA_p2_ratio: Tox21 HCT-116 p53 Agonism Beta-lactamase Assay, Ratio, Phase 2 (AID 2283592). Summed up:
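Gain-of-signal p53 agonism was scored from the beta-lactamase FRET ratio (460/530 nm, 405 nm excitation) in HCT116 cells treated 16 h at 37C, 5% CO2, with DMSO serving as negative control and baseline.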

Test [12] has the same target. The test is described as follows: TOX21_p53_BLA_p3_ratio: Tox21 HCT-116 p53 Agonism Beta-lactamase Assay, Ratio, Phase 3 (AID 2283596). Summed up:
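HCT116 p53-bla cells (4000/well) given compound in DMSO (217-fold dilution) after 5 h, incubated 16 h at 37C. CCF4-AM substrate 2 h at room temperature; 460/530 nm emission ratio, gain fitted against DMSO.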

For test [13] the target is unchanged. The test is described as follows: TOX21_p53_BLA_p5_ratio: Tox21 HCT-116 p53 Agonism Beta-lactamase Assay, Ratio, Phase 5 (AID 2283599). The method in brief:
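HCT-116 cells carrying a p53-inducible beta-lactamase reporter were seeded at 4000 cells/well and dosed after 5 h with compound in DMSO (217-fold dilution). After 16 h at 37C, CCF4-AM substrate was added for 2 h, and the 460/530 nm emission ratio was scored as gain-of-signal versus DMSO.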

Test [14] can be described thus: TOX21_p53_BLA_p5_viability: Viability Assessment in the Tox21 HCT-116 p53 Agonism Beta-lactamase Assay, Phase 5 (AID 2283600). Summed up: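 After the 460/530 nm beta-lactamase measurement, the wells received an ATP-detection luciferase reagent; signal was read 30 min later at RT. Compound treatment lasted 16 h on cells pre-incubated 5 h post-seeding.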
For test [15], the target named is Cellular tumor antigen p53 (Homo sapiens) (UniProt P04637). In words: TOX21_p53_BLA_p4_ratio: Tox21 HCT-116 p53 Agonism Beta-lactamase Assay, Ratio, Phase 4 (AID 2283601). Summed up: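 HCT116 cells carrying an inducible beta-lactamase reporter were plated at 4000 cells/well, rested 5 h, then exposed to compounds in DMSO (217-fold dilution) for 16 h at 37C. CCF4-AM substrate was loaded 2 h at room temperature; 460/530 nm emission ratio scored gain-of-signal versus DMSO.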
Chain of Cellular tumor antigen p53 (Homo sapiens) (P04637 whole entry, looked up): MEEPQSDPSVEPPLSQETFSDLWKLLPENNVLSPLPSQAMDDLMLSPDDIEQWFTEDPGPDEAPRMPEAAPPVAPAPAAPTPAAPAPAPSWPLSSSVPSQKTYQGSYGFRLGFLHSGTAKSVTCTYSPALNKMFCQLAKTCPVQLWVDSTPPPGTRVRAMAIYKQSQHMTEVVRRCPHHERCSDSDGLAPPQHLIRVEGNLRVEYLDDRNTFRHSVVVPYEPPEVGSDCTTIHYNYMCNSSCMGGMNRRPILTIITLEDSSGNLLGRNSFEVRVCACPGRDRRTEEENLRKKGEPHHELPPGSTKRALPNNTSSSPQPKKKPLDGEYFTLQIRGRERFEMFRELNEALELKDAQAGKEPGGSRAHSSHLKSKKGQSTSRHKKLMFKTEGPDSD

Test [16] is described as follows: ATG_EGR_CIS: Attagene CIS-FACTORIAL HepG2 Assay for human Early Growth Response 1 (EGR1) (AID 2282938; active = hit-call score of the fitted dose curve at least 0.9, where 1 is the maximum; inactive = score below 0.9). The settings on record: HepG2 Attagene CIS-FACTORIAL EGR reporter mRNA; actives raise or lower the signal. Summed up: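 After a 24 h treatment of transiently transfected HepG2 cells, total RNA was reverse-transcribed and reporter sequences PCR-amplified, labelled and run on capillary electrophoresis. Reporters sit under cis-regulatory promoters sensing endogenous factors.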

Test [17] can be described thus: ATG_GRE_CIS: Attagene CIS-FACTORIAL HepG2 Assay for human Glucocorticoid Response Elements (GRE) (AID 2282947; active = hit-call score of the fitted dose curve at least 0.9, where 1 is the maximum; inactive = score below 0.9). The settings on record: HepG2 GRE cis-reporter, Attagene multiplex mRNA; actives raise or lower the signal. The method in brief:
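HepG2 cells transiently transfected with multiple cis-promoter reporter units measure endogenous TF activity; 24 h compound exposure. Reporter mRNA quantified by RT-PCR, FAM labelling, HpaI digestion and capillary electrophoresis; bidirectional fit vs DMSO baseline.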

A short description of test [18]: ATG_RORE_CIS: Attagene CIS-FACTORIAL HepG2 Assay for human RAR-related Orphan Receptor Element (RORE) (AID 2282959; active = hit-call score of the fitted dose curve at least 0.9, where 1 is the maximum; inactive = score below 0.9). The following applies: HepG2 Attagene cis-factorial RORE reporter, mRNA; actives raise or lower the signal. The method in brief: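 A 24-hour exposure of transfected HepG2 hepatoma cells precedes RNA isolation and reporter RT-PCR. Labeled products are digested with HpaI and resolved by capillary electrophoresis, with gain or loss of signal scored relative to DMSO.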

Test [19] concerns the target human Retinoid X Receptor beta (RXRb), RXRB (gene 6257) (UniProt P28702). In words: ATG_RXRb_TRANS: Attagene TRANS-FACTORIAL HepG2 Assay for human Retinoid X Receptor beta (RXRb) (AID 2283013). Summed up:
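HepG2 cells transiently transfected with multiplexed reporter units driven by GAL4-UAS and exogenous chimeric NR-Gal4 proteins; treated 24 h. Reporter mRNA measured by RT-PCR, 6-FAM labelling and capillary electrophoresis; gain-of-signal fitted versus DMSO baseline.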

The nature of test [20]: ATG_M_06_TRANS: Attagene TRANS-FACTORIAL HepG2 Assay for M06 Transcription Factor (Internal Marker) (AID 2282983).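 Note: reporter transcript level by RT-PCR then capillary electrophoresis fluorescence.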 The following applies: HepG2 Attagene TRANS M06 internal marker reporter. Summed up:
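Cells: HepG2, transient multi-reporter transfection. Exposure: 24 h. Detection: RT-PCR, 6-FAM labelling, HpaI digestion (2 h, 37 °C), capillary electrophoresis. Baseline: DMSO.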

Chain of Nuclear receptor subfamily 1 group I member 2 (Homo sapiens) (O75469 whole entry, looked up, the tested form may be a part): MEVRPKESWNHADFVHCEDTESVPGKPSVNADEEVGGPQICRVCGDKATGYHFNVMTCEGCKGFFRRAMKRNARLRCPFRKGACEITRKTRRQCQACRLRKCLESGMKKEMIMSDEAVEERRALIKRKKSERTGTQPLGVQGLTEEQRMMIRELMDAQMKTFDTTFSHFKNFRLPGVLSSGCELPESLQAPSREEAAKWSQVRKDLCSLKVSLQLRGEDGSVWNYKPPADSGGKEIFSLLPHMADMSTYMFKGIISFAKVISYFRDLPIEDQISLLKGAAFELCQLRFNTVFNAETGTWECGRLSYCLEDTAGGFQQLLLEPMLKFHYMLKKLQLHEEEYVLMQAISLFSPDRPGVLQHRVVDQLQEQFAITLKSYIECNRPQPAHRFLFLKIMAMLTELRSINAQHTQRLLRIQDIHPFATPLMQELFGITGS
Chain of human Retinoid X Receptor beta (RXRb), RXRB (gene 6257) (P28702 whole entry, looked up, the tested form may be a part): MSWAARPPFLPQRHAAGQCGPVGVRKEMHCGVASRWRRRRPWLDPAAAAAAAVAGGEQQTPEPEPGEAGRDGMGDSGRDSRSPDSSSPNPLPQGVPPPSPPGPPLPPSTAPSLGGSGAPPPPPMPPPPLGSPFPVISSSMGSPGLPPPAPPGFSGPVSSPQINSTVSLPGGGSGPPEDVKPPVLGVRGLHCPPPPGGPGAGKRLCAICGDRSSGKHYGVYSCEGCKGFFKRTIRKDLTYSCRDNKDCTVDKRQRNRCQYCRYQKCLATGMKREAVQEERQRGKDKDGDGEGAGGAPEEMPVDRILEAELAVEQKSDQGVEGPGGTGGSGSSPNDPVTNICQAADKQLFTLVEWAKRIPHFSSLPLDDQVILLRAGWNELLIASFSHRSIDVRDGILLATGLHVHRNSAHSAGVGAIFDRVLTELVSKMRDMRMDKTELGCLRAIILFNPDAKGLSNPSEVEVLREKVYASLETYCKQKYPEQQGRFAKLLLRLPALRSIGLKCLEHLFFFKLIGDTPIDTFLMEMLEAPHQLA

As a reminder, the AC50 is the concentration giving half of the maximal activity seen. For the compound `CC1OC(C)OC(C)O1` (configuration not stated), the result in test [1], in test [2], in test [3], in test [4], in test [5] and in test [6] was inactive. For the same compound, the call in test [7], in test [8], in [9], in [10], in test [11] and in [12] was inactive. In addition, the outcome in test [13], in test [14] and in test [15] was inactive. For the same compound, the AC50 in test [12] was 34.1 µM (active).

For `C=CCN(CC=C)C(=O)C(Cl)Cl`, the call in test [16], in test [17], in test [2], in test [3], in test [5] and in test [7] was inactive. Besides, the result in [8], in test [9], in test [10], in test [11], in test [12] and in [13] was inactive. Moreover, the compound was called inactive in test [14] and in test [15].

With `COc1cc(OC)c(OC)cc1C=O`, the compound was called inactive in test [16], in [17], in [18], in test [4], in test [5] and in test [6]. The result in [7], in test [9], in test [10], in test [19], in [11] and in [12] was inactive. The outcome in [13], in [14] and in [15] was inactive.

As to `O=[N+]([O-])O.O=[N+]([O-])O.[Cd]`, the AC50 in test [16] was 1 µM (active); in test [8], 2.18 µM (active). Further, the call in test [17], in test [2], in test [4], in [5], in test [6] and in [20] was inactive. Also, the call in test [10] and in test [14] was inactive.

`COCC(=O)N(c1c(C)cccc1C)N1CCOC1=O`: the result in [1], in test [16], in [2], in test [18], in test [4] and in [5] was inactive. Also, the outcome in test [6], in [8], in test [10], in [11] and in [13] was inactive. Also, the AC50 in [9] is 27.4 µM (active).

(Values after PubChem BioAssay (EPA / NIEHS).)
